Test [1] deals with Homeodomain-interacting protein kinase 3 (Homo sapiens) (UniProt Q9H422). Particulars: at 10 µM; call rule not given here.
Test [2] concerns the target T1, Serine/threonine-protein kinase haspin (Homo sapiens) (UniProt Q8TF76).
T1 sequence (whole entry): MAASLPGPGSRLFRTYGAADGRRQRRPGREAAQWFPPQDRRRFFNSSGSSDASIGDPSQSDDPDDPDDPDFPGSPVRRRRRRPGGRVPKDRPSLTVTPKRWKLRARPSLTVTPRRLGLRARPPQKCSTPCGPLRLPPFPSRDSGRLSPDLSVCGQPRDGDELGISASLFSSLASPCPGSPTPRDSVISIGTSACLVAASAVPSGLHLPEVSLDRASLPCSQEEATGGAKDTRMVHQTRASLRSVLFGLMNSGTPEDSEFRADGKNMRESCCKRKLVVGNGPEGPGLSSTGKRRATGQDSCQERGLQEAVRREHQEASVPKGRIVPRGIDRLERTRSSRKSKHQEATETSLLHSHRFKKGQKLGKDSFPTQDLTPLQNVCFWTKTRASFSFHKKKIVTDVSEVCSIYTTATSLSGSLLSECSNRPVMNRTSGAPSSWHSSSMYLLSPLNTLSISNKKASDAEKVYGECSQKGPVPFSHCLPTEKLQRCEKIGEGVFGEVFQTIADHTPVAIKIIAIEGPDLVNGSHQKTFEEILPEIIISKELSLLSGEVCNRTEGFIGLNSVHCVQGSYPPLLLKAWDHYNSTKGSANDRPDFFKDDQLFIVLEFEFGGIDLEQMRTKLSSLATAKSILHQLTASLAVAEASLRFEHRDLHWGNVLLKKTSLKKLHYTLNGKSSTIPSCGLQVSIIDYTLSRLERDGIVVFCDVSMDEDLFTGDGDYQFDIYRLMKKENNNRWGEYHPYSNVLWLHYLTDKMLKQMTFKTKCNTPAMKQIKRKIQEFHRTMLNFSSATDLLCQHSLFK
Particulars: at 1 µM.

Test [3] deals with T1, Serine/threonine-protein kinase haspin (Homo sapiens). Particulars: at 10 µM.
Test [4] has as its target Tyrosine-protein kinase HCK (Homo sapiens) (UniProt P08631). Particulars: at 1 µM.
Test [5] shares this target. Particulars: at 10 µM.
The target is the same in test [6]. Particulars: at 1 µM. This is another data set of the same source.
Test [7] shares this target. Particulars: at 10 µM. The source holds these as a separate data set.
Test [8] concerns the target Insulin-like growth factor 1 receptor (Homo sapiens) (UniProt P08069). Particulars: at 1 µM.
Test [9] has the same target. Particulars: at 10 µM.
In test [10] the target is T2, Protein kinase C zeta type (Homo sapiens) (UniProt Q05513).
T2 sequence (whole entry): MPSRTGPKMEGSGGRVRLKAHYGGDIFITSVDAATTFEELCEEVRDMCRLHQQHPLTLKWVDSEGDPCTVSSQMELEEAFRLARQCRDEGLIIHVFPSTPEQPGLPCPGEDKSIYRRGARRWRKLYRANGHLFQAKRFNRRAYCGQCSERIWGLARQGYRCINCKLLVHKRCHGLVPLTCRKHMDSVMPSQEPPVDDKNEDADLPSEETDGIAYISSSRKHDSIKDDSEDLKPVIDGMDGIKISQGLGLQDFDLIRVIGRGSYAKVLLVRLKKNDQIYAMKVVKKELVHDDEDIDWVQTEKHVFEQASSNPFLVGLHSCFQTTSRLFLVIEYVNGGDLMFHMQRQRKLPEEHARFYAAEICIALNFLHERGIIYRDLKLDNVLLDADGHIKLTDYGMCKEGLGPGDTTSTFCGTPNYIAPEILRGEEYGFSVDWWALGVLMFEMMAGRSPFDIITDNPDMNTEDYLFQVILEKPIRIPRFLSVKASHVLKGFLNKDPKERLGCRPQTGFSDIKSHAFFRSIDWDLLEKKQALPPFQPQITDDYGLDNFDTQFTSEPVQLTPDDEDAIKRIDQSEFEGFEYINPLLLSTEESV
Particulars: at 10 µM.

Test [11] concerns the target Protein kinase C eta type (Homo sapiens) (UniProt P24723). Particulars: at 1 µM.
For test [12] the target is unchanged. Particulars: at 10 µM.
Test [13] concerns the target Protein kinase C theta type (Homo sapiens) (UniProt Q04759). Particulars: at 1 µM.
The target is the same in test [14]. Particulars: at 10 µM.
For test [15], the target named is T3, Protein kinase C iota type (Homo sapiens) (UniProt P41743).
T3 sequence (whole entry): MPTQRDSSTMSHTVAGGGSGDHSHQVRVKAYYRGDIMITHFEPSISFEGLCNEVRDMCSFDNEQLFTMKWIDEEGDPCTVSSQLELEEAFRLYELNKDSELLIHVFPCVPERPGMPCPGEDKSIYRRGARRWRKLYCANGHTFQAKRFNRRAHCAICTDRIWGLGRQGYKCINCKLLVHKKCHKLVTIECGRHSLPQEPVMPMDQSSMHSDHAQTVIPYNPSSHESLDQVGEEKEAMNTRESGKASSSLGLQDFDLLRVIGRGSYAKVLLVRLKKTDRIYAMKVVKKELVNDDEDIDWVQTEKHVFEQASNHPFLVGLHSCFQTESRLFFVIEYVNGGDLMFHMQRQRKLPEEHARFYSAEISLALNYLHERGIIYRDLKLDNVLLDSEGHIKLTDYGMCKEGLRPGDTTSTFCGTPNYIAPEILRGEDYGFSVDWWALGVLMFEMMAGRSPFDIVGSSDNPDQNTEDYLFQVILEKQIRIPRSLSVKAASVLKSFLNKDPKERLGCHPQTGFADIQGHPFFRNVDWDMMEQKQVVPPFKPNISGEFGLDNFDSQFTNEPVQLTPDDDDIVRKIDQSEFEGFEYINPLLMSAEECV
Particulars: at 1 µM.

In test [16] the target is T3, Protein kinase C iota type (Homo sapiens). Particulars: at 10 µM.
Test [17] deals with T4, Serine/threonine-protein kinase D1 (Homo sapiens) (UniProt Q15139).
T4 sequence (whole entry): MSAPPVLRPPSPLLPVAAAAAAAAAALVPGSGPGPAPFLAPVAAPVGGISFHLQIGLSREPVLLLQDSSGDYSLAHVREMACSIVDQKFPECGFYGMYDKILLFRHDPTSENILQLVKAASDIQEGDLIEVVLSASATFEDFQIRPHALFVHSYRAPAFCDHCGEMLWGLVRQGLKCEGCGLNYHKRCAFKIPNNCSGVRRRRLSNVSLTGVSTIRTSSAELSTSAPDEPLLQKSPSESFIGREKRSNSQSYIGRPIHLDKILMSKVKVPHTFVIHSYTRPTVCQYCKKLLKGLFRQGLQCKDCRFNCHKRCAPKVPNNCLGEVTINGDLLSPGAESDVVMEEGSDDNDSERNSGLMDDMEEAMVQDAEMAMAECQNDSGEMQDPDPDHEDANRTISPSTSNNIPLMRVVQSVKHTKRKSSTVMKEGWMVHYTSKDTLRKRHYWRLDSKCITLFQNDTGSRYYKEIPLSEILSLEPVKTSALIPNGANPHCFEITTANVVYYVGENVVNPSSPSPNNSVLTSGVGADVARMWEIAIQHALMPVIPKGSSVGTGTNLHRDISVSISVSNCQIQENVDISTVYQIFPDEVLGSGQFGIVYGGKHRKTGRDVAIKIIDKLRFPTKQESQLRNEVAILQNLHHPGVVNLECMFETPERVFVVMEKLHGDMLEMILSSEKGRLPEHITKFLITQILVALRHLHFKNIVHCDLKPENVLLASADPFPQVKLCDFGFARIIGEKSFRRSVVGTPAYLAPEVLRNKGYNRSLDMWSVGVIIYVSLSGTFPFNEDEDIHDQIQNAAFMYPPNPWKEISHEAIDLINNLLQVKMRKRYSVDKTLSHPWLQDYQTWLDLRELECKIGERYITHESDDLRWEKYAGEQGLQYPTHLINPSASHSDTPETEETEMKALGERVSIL
Particulars: at 1 µM.

Test [18] addresses T4, Serine/threonine-protein kinase D1 (Homo sapiens). Particulars: at 10 µM.
Test [19] deals with T5, Serine/threonine-protein kinase D2 (Homo sapiens) (UniProt Q9BZL6).
T5 sequence (whole entry): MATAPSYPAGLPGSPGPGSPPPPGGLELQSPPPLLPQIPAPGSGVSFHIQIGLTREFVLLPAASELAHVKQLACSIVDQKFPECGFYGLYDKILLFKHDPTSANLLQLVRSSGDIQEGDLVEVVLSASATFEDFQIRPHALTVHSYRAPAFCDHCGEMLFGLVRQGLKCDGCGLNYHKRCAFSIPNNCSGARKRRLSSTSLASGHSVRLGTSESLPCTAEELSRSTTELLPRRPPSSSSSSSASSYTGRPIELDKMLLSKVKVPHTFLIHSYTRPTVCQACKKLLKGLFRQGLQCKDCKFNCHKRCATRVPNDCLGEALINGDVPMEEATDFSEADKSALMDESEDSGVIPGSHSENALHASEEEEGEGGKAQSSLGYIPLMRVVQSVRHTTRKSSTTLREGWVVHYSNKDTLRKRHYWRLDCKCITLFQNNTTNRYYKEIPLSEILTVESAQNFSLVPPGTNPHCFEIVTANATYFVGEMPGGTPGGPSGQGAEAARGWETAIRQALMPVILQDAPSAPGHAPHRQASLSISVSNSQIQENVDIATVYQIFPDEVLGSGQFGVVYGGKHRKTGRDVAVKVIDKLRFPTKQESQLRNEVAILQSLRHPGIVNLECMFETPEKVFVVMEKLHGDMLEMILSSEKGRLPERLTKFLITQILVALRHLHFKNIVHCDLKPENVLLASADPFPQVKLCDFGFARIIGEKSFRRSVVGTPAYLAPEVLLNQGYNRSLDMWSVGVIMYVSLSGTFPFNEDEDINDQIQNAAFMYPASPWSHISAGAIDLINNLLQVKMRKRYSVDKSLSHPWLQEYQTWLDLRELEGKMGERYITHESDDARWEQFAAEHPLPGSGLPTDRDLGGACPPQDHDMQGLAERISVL
Particulars: at 1 µM.

Test [20] addresses T5, Serine/threonine-protein kinase D2 (Homo sapiens). Particulars: at 10 µM.

Among the data in ChEMBL document CHEMBL2218924, “A broad activity screen in support of a chemogenomic map for kinase signalling research and drug discovery” (Biochem J, 2013) are residual activity values, retold here.

As a reminder, the residual activity is the signal under treatment as a percentage of the control signal.

Protein kinase C eta type (Homo sapiens), sequence (P24723 whole entry): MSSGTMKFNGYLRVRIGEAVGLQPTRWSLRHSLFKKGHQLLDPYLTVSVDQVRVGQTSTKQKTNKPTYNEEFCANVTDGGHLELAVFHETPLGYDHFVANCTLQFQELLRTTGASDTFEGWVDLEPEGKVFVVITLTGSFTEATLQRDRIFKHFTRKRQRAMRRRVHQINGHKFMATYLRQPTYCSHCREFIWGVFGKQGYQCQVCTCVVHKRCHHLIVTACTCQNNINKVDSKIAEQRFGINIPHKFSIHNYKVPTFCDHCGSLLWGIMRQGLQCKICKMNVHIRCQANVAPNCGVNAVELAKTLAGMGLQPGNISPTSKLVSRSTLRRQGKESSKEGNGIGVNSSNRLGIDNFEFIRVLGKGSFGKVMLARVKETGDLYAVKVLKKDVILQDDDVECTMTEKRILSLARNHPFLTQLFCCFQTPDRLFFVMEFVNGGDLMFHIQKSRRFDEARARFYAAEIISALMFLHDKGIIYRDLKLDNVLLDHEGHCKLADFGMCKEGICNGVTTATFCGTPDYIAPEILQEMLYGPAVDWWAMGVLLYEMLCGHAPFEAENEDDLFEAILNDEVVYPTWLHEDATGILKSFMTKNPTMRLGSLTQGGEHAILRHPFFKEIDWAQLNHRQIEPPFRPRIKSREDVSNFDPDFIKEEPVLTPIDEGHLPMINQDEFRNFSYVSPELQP
Homeodomain-interacting protein kinase 3 (Homo sapiens), sequence (Q9H422 whole entry, looked up): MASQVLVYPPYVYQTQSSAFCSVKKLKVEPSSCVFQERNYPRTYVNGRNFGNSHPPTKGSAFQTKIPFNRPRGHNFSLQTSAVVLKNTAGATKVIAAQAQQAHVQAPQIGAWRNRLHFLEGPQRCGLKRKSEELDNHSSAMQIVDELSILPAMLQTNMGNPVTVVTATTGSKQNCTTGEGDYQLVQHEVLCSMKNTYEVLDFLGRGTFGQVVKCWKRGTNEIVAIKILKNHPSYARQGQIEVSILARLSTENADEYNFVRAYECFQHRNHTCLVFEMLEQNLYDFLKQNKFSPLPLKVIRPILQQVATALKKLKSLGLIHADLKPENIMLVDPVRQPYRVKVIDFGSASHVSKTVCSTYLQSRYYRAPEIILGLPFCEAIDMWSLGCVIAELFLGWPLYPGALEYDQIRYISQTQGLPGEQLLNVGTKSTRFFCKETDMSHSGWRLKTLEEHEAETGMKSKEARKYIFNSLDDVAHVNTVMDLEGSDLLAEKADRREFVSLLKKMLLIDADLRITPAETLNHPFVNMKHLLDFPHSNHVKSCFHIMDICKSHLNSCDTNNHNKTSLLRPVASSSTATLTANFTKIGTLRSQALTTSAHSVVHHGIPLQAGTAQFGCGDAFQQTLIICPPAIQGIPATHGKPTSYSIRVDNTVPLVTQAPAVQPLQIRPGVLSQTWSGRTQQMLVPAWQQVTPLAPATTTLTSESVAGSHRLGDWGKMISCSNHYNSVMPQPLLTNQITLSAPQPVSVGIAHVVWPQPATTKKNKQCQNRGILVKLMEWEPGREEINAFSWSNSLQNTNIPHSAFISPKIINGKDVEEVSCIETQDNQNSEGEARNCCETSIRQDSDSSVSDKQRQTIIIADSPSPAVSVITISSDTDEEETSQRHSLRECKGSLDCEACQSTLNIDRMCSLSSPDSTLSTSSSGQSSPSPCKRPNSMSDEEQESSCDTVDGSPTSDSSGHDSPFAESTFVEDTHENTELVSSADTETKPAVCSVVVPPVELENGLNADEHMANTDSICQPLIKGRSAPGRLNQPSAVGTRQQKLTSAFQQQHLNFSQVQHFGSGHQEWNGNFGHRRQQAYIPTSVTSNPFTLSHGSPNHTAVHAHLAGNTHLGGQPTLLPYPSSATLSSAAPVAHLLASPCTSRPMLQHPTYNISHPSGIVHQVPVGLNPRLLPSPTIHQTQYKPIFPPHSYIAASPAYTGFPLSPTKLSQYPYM
Tyrosine-protein kinase HCK (Homo sapiens), sequence (P08631 2-526 limits assumed): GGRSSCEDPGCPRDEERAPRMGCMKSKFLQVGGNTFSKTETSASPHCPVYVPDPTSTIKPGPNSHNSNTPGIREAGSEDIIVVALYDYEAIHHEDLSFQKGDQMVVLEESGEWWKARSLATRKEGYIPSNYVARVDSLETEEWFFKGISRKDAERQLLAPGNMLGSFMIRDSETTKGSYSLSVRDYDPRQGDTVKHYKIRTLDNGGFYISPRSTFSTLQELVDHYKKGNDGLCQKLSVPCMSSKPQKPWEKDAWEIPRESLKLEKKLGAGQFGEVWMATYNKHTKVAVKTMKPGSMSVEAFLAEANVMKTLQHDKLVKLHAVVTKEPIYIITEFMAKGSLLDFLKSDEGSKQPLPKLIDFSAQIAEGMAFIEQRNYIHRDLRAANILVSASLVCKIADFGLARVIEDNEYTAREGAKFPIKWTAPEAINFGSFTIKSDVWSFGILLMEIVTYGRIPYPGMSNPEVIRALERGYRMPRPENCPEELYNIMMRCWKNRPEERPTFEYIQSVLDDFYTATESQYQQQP
Protein kinase C theta type (Homo sapiens), sequence (Q04759 whole entry, looked up): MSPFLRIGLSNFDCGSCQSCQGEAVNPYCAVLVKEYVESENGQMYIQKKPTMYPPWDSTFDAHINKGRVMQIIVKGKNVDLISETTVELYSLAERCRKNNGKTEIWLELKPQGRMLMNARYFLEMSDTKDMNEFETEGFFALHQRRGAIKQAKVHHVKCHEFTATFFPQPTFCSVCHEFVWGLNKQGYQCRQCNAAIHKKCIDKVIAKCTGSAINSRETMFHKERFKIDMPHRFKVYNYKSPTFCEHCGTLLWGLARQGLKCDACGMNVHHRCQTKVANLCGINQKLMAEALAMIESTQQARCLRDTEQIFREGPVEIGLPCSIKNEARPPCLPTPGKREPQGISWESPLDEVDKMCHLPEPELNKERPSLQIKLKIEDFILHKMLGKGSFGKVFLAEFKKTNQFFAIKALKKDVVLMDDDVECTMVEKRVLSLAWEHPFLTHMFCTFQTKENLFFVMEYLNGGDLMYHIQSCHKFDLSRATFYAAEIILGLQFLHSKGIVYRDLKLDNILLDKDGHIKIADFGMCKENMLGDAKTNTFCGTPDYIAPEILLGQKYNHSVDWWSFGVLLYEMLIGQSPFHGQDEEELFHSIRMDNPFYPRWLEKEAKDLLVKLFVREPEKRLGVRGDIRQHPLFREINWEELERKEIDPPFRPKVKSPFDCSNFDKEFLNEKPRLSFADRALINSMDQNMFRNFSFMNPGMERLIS
Insulin-like growth factor 1 receptor (Homo sapiens), sequence (P08069 31-736 limits assumed): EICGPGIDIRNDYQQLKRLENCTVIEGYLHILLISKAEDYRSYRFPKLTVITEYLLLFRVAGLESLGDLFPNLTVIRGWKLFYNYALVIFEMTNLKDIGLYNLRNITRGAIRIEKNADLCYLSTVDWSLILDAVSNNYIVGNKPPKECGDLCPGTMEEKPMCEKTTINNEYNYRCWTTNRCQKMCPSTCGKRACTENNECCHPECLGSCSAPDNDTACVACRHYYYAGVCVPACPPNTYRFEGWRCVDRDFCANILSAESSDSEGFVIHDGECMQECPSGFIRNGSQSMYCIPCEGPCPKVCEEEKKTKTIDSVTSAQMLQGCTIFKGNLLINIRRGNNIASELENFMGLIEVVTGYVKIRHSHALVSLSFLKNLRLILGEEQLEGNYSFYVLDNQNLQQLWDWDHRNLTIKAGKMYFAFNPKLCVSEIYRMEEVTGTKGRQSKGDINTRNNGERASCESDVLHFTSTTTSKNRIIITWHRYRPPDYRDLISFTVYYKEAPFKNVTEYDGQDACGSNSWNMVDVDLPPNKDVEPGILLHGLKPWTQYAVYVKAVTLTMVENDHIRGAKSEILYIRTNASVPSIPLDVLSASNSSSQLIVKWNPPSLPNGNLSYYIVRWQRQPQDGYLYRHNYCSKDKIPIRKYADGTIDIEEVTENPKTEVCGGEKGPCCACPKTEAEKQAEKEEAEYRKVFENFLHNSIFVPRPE
Insulin-like growth factor 1 receptor (Homo sapiens), sequence (P08069 741-1367 limits assumed): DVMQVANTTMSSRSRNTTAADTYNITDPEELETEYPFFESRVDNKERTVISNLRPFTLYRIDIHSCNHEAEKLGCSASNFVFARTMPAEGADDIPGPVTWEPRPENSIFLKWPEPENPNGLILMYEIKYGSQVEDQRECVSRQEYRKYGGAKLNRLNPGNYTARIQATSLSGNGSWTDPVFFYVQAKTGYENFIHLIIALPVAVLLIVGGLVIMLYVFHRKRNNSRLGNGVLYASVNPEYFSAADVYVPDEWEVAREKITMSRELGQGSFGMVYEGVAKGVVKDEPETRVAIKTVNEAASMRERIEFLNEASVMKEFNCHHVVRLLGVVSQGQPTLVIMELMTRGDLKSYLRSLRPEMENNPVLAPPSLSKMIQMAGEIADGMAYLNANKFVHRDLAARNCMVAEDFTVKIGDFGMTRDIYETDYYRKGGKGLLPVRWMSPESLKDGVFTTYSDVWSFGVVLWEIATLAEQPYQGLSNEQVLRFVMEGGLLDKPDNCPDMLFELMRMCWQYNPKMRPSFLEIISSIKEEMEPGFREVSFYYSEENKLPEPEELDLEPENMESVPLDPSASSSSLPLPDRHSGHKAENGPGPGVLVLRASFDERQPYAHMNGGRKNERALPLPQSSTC

As to `O=C1NC(=O)/C(=C\c2ccc3nccnc3c2)S1`, the residual activity in test [1] stood at 7%; in [2], 27%; in [3], 3%; in test [4] it was 76%; in test [5] it was 57%; in test [6], 105%. The residual activity was 90% in test [7]; 147% in [8]; 114% in [9]; 108% in test [10]; 103% in test [11]; 78% in [12]. For the same compound, the residual activity in test [13] is 102%; in test [14] it was 81%; in test [15], 89% (inactive); in test [16] it was 88%; in test [17], 103%; in [18], 88%. Further, the residual activity amounted to 108% in [19] and 96% in [20].
For the compound `Nc1n[nH]c2nnc(-c3c(-c4ccccc4)nn4ccccc34)cc12`, the residual activity came out at 93% in test [1]; 128% in [2]; 85% in [3]; 76% in [4]; 40% in test [5]; 87% in [6]. The residual activity was 40% in test [7]; 85% in test [8]; 78% in test [9]; 93% in test [10]; 56% in test [11]; 19% in test [12]. Further, the residual activity in test [13] is 47%; in test [14], 16%; in test [15] it was 115% (inactive); in test [16], 100%; in [17] it was 56%; in test [18], 12%. Further, the residual activity in test [19] is 96%; in [20], 49%.
With `Oc1n[nH]c2nnc(-c3c(-c4ccccc4)nn4ccccc34)cc12`, the residual activity in test [1] was 97%; in test [2], 114%; in [3] it was 106%; in [4] it was 75%; in [5], 67%; in test [6], 92%. The residual activity was 80% in test [7]; 67% in test [8]; 37% in test [9]; 104% in test [10]; 78% in test [11]; 89% in test [12]. Also, the residual activity in [13] was 81%; in [14] it was 75%; in test [15], 104% (inactive); in test [16], 103%; in [17] it was 89%; in [18] it was 71%. The residual activity in test [19] was found to be 104%; in test [20], 98%.
As for `O=C1NC(=O)/C(=C/c2ccc3c(c2)OC(F)(F)O3)S1`, the residual activity turned out to be 88% in [1]; 78% in test [2]; 67% in [3]; 60% in [4]; 46% in [5]; 115% in test [6]. Also, the residual activity in test [7] was determined as 94%; in test [8] it was 98%; in test [9], 130%; in test [10], 111%; in [11], 120%; in test [12], 89%. Further, the residual activity in test [13] was 109%; in [14] it was 100%; in test [15] it was 90% (inactive); in [16], 80%; in test [17] it was 105%; in test [18], 77%. Moreover, the residual activity came out at 107% in test [19] and 99% in test [20].
